# Giardia kill = Small Molecules that selectively kill Giardia lamblia: qHTS; Giardia lamblia trophozoite viability; activity change, % at 7.66 µM, hits read low; 340,000 tested, 0.15% active; AID 540267, 2011; in the data active = activity change below about -80%; inconclusive = between about -30% and that limit;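 also: parasites exposed to compound for two days anaerobically before the ATP read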
#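 Compounds were tested on trophozoites seeded at 100 cells/well and held 48 hrs at 37 deg C anaerobically. An ATP-based luminescent kit measured the remaining live cells.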
# TDP1 cell noCPT = qHTS for Inhibitors of human tyrosyl-DNA phosphodiesterase 1 (TDP1): qHTS in cells in absence of CPT; DT40 Tdp1-/- hTDP1 cells, no CPT, ATP luminescence, 48 h; Potency, µM (highest dose often 46.2 µM), usual class: inhibitors; 420,000 tested, 15% active; AID 686978, 2013; also: nearly all actives have a fitted effect of over 55% in size
#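 No-CPT arm: Tdp1-/-;hTDP1 DT40 cells (400/well) plus compounds, incubated ≥48 hr at 37 °C. Readout CellTiter-Glo luminescence.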
# IL1B secr inh = qHTS for Inhibitors of Inflammasome Signaling: IL-1-beta AlphaLISA Primary Screen; THP-1 LPS/ATP IL-1B secretion, AlphaLISA, 16 h; active compounds read low; activity change, % at 57.5 µM; 360,000 tested, 4.7% active; in the data active = activity change below about -50%; inconclusive = mostly about -30% to -49%
#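 THP-1 cells pretreated 1 hr with compounds (up to 57.5 uM final), then stimulated with LPS (250 ng/mL final) plus ATP (1.25 mM final); secreted IL-1B measured by AlphaLISA after 16 hr, decreased signal indicating inhibition.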
# ELG1 DNA repair = qHTS screen for small molecules that inhibit ELG1-dependent DNA repair in human embryonic kidney (HEK293T) cells expressing luciferase-tagged ELG1 | HEK293T ELG1-luciferase reporter, luminescence, 16 h; DNA damage induced by 5-fluorouridine | Potency, µM (series often up to 46.1 µM), most hits filed as inhibitors | 330,000 tested, 2.3% active | AID 504467, 2011; also: nearly all actives have a fitted effect of over 55% in size
#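 DMSO vehicle served as the neutral condition. Each well held 2,000 cells given 5-fluorouridine plus compound; after 16 hr at 37 °C/5% CO2, ONE-Glo was added and luciferase measured 30 min later.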
# DT40 TDP1 CPT = qHTS for Inhibitors of human tyrosyl-DNA phosphodiesterase 1 (TDP1): qHTS in cells in presence of CPT | chicken DT40 Tdp1-/-;hTDP1 cells + 20 nM CPT, ATP luminescence, 48 h | Potency, µM (top dose mostly 46.2 µM), usual class: inhibitors | 420,000 tested, 12% active | AID 686979, 2013; also: nearly all actives have a fitted effect of over 55% in size
#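 Cell growth measured by CellTiter-Glo luminescence after a minimum 48 h, 37 C compound exposure with 20 nM CPT in Tdp1-knockout DT40 cells stably expressing hTDP1, seeded 400/well; qHTS titration format.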
# TDP1 inh = qHTS Assay for Inhibitors of Tyrosyl-DNA Phosphodiesterase (TDP1); Potency, µM (series often up to 130 µM), most hits filed as inhibitors; Tyrosyl-DNA phosphodiesterase 1 (Homo sapiens), Q9NUW8; 350,000 tested, 0.28% active; recombinant TDP1, AlphaScreen DNA substrate cleavage; also: nearly all actives have a fitted effect of over 40% in size
# Target sequence (Q9NUW8 whole entry, looked up): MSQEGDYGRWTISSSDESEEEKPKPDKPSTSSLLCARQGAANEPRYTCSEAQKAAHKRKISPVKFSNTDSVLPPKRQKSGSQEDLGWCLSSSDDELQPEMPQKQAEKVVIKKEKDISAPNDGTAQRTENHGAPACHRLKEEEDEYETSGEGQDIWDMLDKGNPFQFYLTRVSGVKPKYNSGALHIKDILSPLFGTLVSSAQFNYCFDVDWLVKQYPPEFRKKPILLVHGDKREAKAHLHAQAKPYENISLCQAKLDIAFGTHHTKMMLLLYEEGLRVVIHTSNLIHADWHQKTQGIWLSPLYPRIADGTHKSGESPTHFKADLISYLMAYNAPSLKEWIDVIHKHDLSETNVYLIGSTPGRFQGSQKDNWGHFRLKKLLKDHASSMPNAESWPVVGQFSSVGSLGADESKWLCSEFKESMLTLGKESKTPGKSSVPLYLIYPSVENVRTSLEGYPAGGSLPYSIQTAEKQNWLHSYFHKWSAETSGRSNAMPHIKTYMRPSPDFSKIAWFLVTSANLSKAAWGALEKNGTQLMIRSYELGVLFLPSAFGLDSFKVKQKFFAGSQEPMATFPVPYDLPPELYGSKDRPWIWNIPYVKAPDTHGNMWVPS
#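 E. coli-derived human Tdp1, 1 nM final. Cpd preinc 15 min RT; substrate 15 nM final, 5 min RT; AS bead mix 10 ug/ml final, 10 min RT. Signal loss = tyrosine-FITC cleavage. No-enzyme wells = max signal.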
# A number is an active result; – = inactive; ? = inconclusive; · = no result shown; ! = not confirmed by another sample. Only some compounds are listed: those with a hit (about 19% of all), similar ones and a draw of the others. Unless noted, calls follow the shape of the dose curve; as a rule, active = well fitted curve in the direction sought with a large enough effect; inconclusive = small, poorly fitted or top-dose-only effect, or another doubt; inactive = no such curve, though single readings can be large; an effect the other way counts as inactive or inconclusive.
SMILES,Giardia kill,TDP1 cell noCPT,IL1B secr inh,ELG1 DNA repair,DT40 TDP1 CPT,TDP1 inh
O=C(CC(SCCO)c1ccc2c(c1)OCO2)c1cccs1 (centres undefined),–,11.6µM,-75.0,?,11.6µM,–
O=C(Cc1ccc(OCC2CCCCC2)cc1)NO,·,11µM,·,·,10µM,·
CC(NC(=O)c1cc2c(=O)n(C)c3ccccc3c2n1C)c1ccc2c(c1)OCCO2 (centres undefined),–,13µM,–,·,29.1µM,·
CCCn1c(=N)n(CC(=O)OCC)c2ccccc21,–,–,–,–,–,–
CS(=O)(=O)N1Cc2ccccc2CC1C(=O)Nc1ccccc1C(N)=O (centres undefined),–,–,–,–,23µM,–
COc1ccc(S(=O)(=O)c2ccc(OC)cc2)cc1,–,–,–,–,?,–
CCCc1nc2sc3c(SCC(=O)NCc4ccco4)ncnc3c2c2c1CCC2,–,18µM,–,?,?,20µM
CCS(=O)(=O)c1ccc(C=NNc2nc3ccccc3o2)cc1,–,23µM,–,·,?,·
COCCCN(C(=S)Nc1cccc(Cl)c1)C(C)c1ccncc1 (centres undefined),–,–,–,–,–,–
CN[C@H]1CC[C@@H](c2ccc(Cl)c(Cl)c2)c2ccccc21,–,15µM,–,–,15µM!,–
O=C(N/N=C/c1ccco1)c1cc(-c2ccccc2)nc2ccccc12,–,4.1µM,–,?,?,–
CCc1cc(/C(Cc2ccc3ccccc3n2)=N\O)c(O)cc1O,–,?,-101.3,?,?,–
CCC(CC)C(=O)N(C)c1c(C)nc2c(OCc3ccc(OC(F)F)cc3)cccn12,·,12µM,–,·,12µM,·
NC[C@H](O)c1ccc(O)c(O)c1,–,?,–,?,?,2.2µM!
CCOC(=O)c1c(CS(=O)(=O)c2ccccc2)n(C)c2cc(Br)c(O)cc12,–,?,–,?,?,–
CC(=O)N1c2ccc(S(=O)(=O)N3CCCCCC3)cc2CC1C(=O)NC(C)C (centres undefined),·,–,·,·,–,–
O=C(CN1C(=O)COc2ccc(S(=O)(=O)N3CCOCC3)cc21)N1CCN(c2ccccc2F)CC1,·,·,·,·,·,–
CN(C)c1nc(OCCNC(=O)Nc2ccccc2)nc(N(C)C)n1,–,–,–,–,–,–
COC(=O)[C@H](COC(C)(C)C)NC(=O)O[C@@H]1C(=O)c2cc(OC)ccc2O[C@H]1c1cccc(OC)c1,·,·,·,·,·,–
CN(CCc1ccccn1)C(=O)CCC1CCCN(C(=O)c2ccsc2)C1 (centres undefined),–,–,–,–,–,–
C/C(=N/NC(=O)c1ccco1)c1ccc(NC(=O)c2ccc(F)cc2)cc1,–,?,–,?,–,–
Cc1sc2ncnc(N=Nc3c(O)[nH]c4ccccc34)c2c1C,–,23.1µM,–,–,–,–
Cc1cccc(NC(=O)Cn2ncc3c4ccccc4n(Cc4ccccc4)c3c2=O)c1C,·,23µM,·,·,?,–
COc1cccc(CNn2cnnc2)c1OCc1ccc(F)cc1,–,–,–,–,–,–
COc1ccc(C(=O)N[C@H](C(=O)Nc2cccc(S(=O)(=O)N3CCOCC3)c2)C(C)C)cc1,·,18µM,?,·,–,·
SMILES,Giardia kill,TDP1 cell noCPT,IL1B secr inh,ELG1 DNA repair,DT40 TDP1 CPT,TDP1 inh
COc1ccc(C(=O)Nc2ccc3nc4c(c(Nc5ccccc5OC)c3c2)CCCC4)c(OC)c1,·,3.26µM,·,·,3.66µM,–
CC(C)NS(=O)(=O)c1ccc(OCC(=O)N2CCN(c3ccccc3F)CC2)cc1,·,15µM,·,·,?,–
COc1cccc(CNc2ccc3[nH]c(=O)[nH]c3c2)c1OCc1ccccc1F,–,–,–,9.2µM,?,–
CCCCCn1c(CNC(=O)c2ccccc2)nc2ccccc21,·,?,·,·,?,–
COc1cc(/C=C2\SC(N)=NC2=O)ccc1OCC(=O)Nc1ccc(C)cc1,–,1.46µM,-102.8,–,1.46µM,–
O=C(C1CCCCC1)N1C[C@@H](n2cc(-c3ccc(F)cc3)nn2)[C@H](O)C[C@@H]1c1ccc(Cl)cc1,·,23µM,?,·,18µM,·
O=C(c1ccccc1)c1cc2ccc(O)cc2oc1=O,–,–,–,?,?,–
O=C(NCC(=O)c1ccccc1)OCc1ccc([N+](=O)[O-])cc1,–,–,–,?,–,·
COc1ccc(-c2cn3c(n2)sc2cc(C(=O)NC4CCCCC4)ccc23)cc1,·,–,·,·,?,–
CC(=O)Nc1cccc(NC(=O)C(C)N2c3cccc4cccc(c34)S2(=O)=O)c1 (centres undefined),–,–,–,–,–,–
N#Cc1ccc(CSc2nnc(-c3cccs3)n2-c2ccccc2)cc1,–,–,–,21µM,–,–
Cc1ccc(S(=O)(=O)N(C)C)cc1NC(=O)C(C)NC(C)c1cccs1 (centres undefined),–,–,–,?,?,–
Cc1ccc(NS(=O)(=O)c2cc(C(=O)NCCSC3CCCCC3)ccc2C)cc1,–,?,-57,?,?,–
O=C(COC(=O)/C=C/c1ccc(S(=O)(=O)N2CCOCC2)cc1)NCc1ccc2c(c1)OCO2,–,?,–,–,?,–
O=C(Cc1ccc(Cl)cc1)NCCS(=O)(=O)N1CCN(c2ccccc2F)CC1,–,5.8µM,–,–,5.2µM,·
CCOc1ccc(N(C)S(=O)(=O)c2ccc3[nH]cc(C(=O)NCCOC)c(=O)c3c2)cc1,–,?,–,?,13µM,–
CCOc1cc(C(=S)N2CCCC2)ccc1O,–,–,–,–,–,·
Cc1cc(C)n(CC(=O)N2CCCC(N3CCN(c4ccc(F)cc4)CC3)C2)n1 (centres undefined),–,–,–,–,–,–
COc1cc(OC)cc(C2=Cc3ccc(OC)cc3C(CC(C)=O)N2c2ccc(-c3cncnc3)cc2)c1 (centres undefined),·,?,–,·,8.2µM,·

# Screening data deposited in PubChem BioAssay by National Center for Advancing Translational Sciences (NCATS).
